# Experimental data: PubChem BioAssay (NCATS)
# Activity calls are given as the source filed them. A call without a number means that no potency is given here. The call rests on the fitted dose curve; in most records, active means well fitted inhibition curve with a large enough effect; inconclusive means small, poorly fitted or top-dose-only effect; inactive means no such curve, though single readings can be large or run the other way.
# Target: Pyruvate kinase (Leishmania mexicana) (UniProt Q27686)
# Test: qHTS Validation Assay for Inhibitors of Leishmania Mexicana Pyruvate Kinase (AID 945)
# Settings: purified L. mexicana pyruvate kinase, enzyme activity, E451W mutant enzyme; series mostly up to 57.5 µM
# How it was run: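 An endpoint luciferase assay: 0.2 nM LmPYK E451W turns over 0.5 mM PEP with 0.1 mM ADP for 1 h at room temperature, pH 7.2, before PKLight addition. Values are normalized to DMSO-only wells.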
# Chain of Pyruvate kinase (Leishmania mexicana) (Q27686 2-499 E452W): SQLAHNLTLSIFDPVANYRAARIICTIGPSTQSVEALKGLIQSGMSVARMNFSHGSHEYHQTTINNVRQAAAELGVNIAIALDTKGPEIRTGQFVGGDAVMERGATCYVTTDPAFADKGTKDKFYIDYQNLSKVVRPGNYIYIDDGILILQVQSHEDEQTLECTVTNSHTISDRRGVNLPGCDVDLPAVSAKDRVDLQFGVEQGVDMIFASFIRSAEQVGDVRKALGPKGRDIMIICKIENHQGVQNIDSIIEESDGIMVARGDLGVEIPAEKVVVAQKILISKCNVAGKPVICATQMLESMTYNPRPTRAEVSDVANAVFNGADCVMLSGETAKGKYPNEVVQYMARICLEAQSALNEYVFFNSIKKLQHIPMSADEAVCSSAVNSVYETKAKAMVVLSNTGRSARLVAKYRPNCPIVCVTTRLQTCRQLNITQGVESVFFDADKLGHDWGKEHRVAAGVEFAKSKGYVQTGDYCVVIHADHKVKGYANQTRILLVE
row,SMILES,Potency
1,O=C(O)C1=CCCNC1,inactive
2,CN1CCN(c2nc3cc(C(F)(F)F)ccc3n3cccc23)CC1,inactive
3,COc1cc(N)c(Cl)cc1C(=O)OCCN1CCCCC1,inactive
4,O=c1onc2n1-c1cc(Br)ccc1OC2,inactive
5,N#C/C(=C\c1ccc(O)c(O)c1)C(=O)NCCc1ccccc1,inactive
6,NC1(C(=O)O)CCCCC1,inactive
7,COc1ccc2c(c1)c(CC(=O)O)c(C)n2Cc1ccc(Cl)cc1,inactive
8,NCCNS(=O)(=O)c1cccc2c(Cl)cccc12,inactive
9,COc1ccc(CCN(C)CCc2ccc(OC)c(OC)c2)cc1OC,inactive
10,Nc1ccc2c3c(cccc13)C(=O)NC2=O,inactive
11,O=C(O)C1=CCNCC1,inactive
12,NC(N)=[N+]1CCc2ccccc2C1,inactive
13,COc1cc2c(CCNC(C)=O)c[nH]c2cc1O,inactive
14,OC1(c2ccc(Cl)cc2)CCN(Cc2c[nH]c3ccccc23)CC1,inactive
15,CC(C)(C)c1cc(/C=C(\C#N)C(N)=S)cc(C(C)(C)C)c1O,inactive
16,COc1ccc2c(c1)c(CC(=O)O)c(C)n2C(=O)c1ccccc1,inactive
17,CCCC(=O)NCCc1c2n(c3ccc(OC)cc13)CCCc1ccccc1-2,inactive
18,Cn1c(=O)[nH]c2ncn(C)c2c1=O,inactive
19,CCCCCCCC/C=C\CCCCCCCC(=O)NCCc1ccc(O)c(O)c1,inactive
20,CCCCOC(=O)NS(=O)(=O)c1sc(CC(C)C)cc1-c1ccc(Cn2c(CC)nc3c(C)cc(C)nc32)cc1,inactive
21,CCCCCCCCCCC/C=C\C(C)(C)/C=C\CCCC(=O)O,inactive
22,O=C(O)C1=CCCN(CCON=C(c2ccccc2)c2ccccc2)C1,inactive
